Each structure is given as a SMILES string. The whole screen tested about 340,000 compounds, of which about 1,300 (0.38%) were called active.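 Rule for the calls: active = maximum activity change below -70%; inconclusive = maximum activity change between -70% and -50%; inactive = maximum activity change above -50%.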 This excerpt belongs to a sample that is enriched for actives.

The results in this text go back to PubChem BioAssay AID720551 (National Center for Advancing Translational Sciences (NCATS), 2013).
% is set by controls: 0 for no effect and ±100 for the full control effect.

Chain of Voltage-gated inwardly rectifying potassium channel KCNH2 (Homo sapiens) (Q12809 whole entry, looked up, canonical isoform): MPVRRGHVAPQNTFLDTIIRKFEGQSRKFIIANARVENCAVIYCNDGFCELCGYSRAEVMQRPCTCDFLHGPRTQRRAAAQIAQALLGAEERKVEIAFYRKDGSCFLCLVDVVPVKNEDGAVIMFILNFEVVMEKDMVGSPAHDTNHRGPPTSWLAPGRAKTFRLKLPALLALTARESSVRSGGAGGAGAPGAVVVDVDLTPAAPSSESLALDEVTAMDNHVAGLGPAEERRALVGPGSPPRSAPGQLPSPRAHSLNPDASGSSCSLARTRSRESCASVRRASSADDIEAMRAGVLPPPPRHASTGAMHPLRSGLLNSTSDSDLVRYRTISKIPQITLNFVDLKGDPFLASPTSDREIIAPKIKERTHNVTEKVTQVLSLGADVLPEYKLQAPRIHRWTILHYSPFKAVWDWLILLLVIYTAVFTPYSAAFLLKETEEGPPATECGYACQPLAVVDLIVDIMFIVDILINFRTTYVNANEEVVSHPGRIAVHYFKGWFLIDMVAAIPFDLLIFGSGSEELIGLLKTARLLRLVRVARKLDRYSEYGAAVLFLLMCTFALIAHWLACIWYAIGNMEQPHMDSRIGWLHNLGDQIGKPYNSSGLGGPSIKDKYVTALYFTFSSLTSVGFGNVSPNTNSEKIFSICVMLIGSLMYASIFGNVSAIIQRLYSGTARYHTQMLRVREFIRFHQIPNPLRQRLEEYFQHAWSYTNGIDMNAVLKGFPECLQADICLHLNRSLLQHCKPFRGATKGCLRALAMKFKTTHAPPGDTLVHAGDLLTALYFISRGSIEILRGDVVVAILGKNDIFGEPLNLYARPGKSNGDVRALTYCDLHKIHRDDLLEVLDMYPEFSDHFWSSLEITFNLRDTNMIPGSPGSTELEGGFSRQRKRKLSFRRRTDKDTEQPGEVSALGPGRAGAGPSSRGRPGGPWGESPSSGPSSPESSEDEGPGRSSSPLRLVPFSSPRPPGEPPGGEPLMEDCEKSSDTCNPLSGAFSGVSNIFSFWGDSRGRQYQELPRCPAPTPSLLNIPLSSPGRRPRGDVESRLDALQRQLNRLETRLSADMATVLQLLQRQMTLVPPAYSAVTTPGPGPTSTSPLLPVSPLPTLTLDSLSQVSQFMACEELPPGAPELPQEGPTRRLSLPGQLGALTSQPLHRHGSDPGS

For this assay, the target named is Voltage-gated inwardly rectifying potassium channel KCNH2 (Homo sapiens) (UniProt Q12809). The experiment in a line: qHTS for Inhibitors of KCHN2 3.1: Wildtype qHTS. The note with it: U2OS, BacMam KCNH2, thallium flux FluxOr; at 1.84 µM; active compounds read low. From the text:
Many antipsychotic drugs that inhibit the neurotransmitter dopamine also bind to hERG1 channel which might help explain their antipsychotic activity but also produces cardiac side effects. The discovery of the novel KCNH2 3.1 isoform offers a potential new target for the development of antipsychotic drugs without cardiac side effects. This proposal will use a high throughput thallium flux assay developed for KCNH2 to screen compounds that modulate the activity of KCNH2 3.1. The wild type KCNH2 channel will also be screened in parallel to help define the selective modulators of this KCNH2 3.1 potassium channel. The resulting compounds will be validated in electrophysiology experiments. The availability of animal models will allow future testing in vivo for effects on memory and other aspects of animal physiology linked with psychosis. NIH Chemical Genomics Center [NCGC] NIH Molecular Libraries Probe Centers Network [MLPCN] MLPCN Grant: MH096539 Assay Submitter (PI): James Barrow, Johns Hopkins University, Lieber Institute for Brain Development
U2OS cells were resuspended in cell media containing 10% fetal calf serum (FCS) at a concentration of 2 million cells / mL. The solution was treated with the Wild-type virus at 2.03 x 10^8 / mL and allowed to incubate at room temperature in the dark. After 4 hours of incubation, DMEM + 10% fetal bovine serum (FBS) was added to the cell solution. Three microliter was then dispensed into a 1536 tissue culture treated black assay plates which were incubated overnight at 37 C. Two microliter of loading buffer (HBSS + HEPES + Red40 dye quencher + FluxOr dye) was added and the assay plates were incubated for 45 min at room temperature in the dark. […] A stimulation buffer was added to the plate and the second kinetic read (2 min) was obtained. The rate constant was calculated from the kinetic reads and normalized to the positive and negative DMSO controls.
(In general: In qHTS, concentration-response curves come from the screen itself.)
Regarding `CCOC(=O)C1(Cc2ccc(Cl)cc2)CCN(C(C)CCn2cccn2)CC1` (stereo not given), the activity change was -90.9% (active). Take `O=C1NC(=O)C(CCOc2ccccc2)(CCc2ccccc2)C(=O)N1`: the activity change is -6.81% (inactive). For `CCOC(=O)C1(CCc2ccccc2)CCN(Cc2ccco2)CC1`, the activity change was -42.5% (inactive). As for `NCCc1ccc(S(=O)(=O)F)cc1`, the figure is -7.95% (inactive); as for `NCC(O)c1ccc(O)cc1` (stereo not given), 2.77% (inactive); as for `CC1(C)Cc2c(C#N)c(N3CCNCC3)nc(-c3ccco3)c2CS1`, -1.97% (inactive). Turning to `CC(=NCC1CCCO1)c1c(O)n(-c2ccccc2)c(=O)[nH]c1=O` (stereo not given), the activity change is -12.8% (inactive). For `CC(Cc1ccccc1)NCCC(c1ccccc1)c1ccccc1` (stereo not given), the activity change is -106% (active). In the case of `CNC(=O)O/N=C(\N)Cc1csc2ccc(Cl)cc12`, the activity change is -2.66% (inactive). `O=Cc1cn(Cc2ccc(F)cc2Cl)c2ccccc12`: the activity change is 0.945% (inactive).
